Sampled rows, rich in hits. Any-hit rate of the full collection: about 5.7%.
JMJD2A Tudor = JMJD2A Tudor domain (human) inhibition | O75164 | AlphaScreen JMJD2A-Tudor / H3K4me3 peptide binding | Potency, µM (series often up to 114 µM), for the others: at the highest dose activity change, negative = inhibition, most hits filed as inhibitors | 390,000 compounds, 4.4% hits | AID 504339; further: potency means the concentration at half of the fitted maximal effect; on the % scale 0 is the no-effect control and ±100 the full control effect; nearly all actives have a fitted effect of over 50% in size
HP1b chromo inh = HP1-beta chromodomain-methylated histone interaction inhibition; AlphaScreen HP1-beta / biotin-H3K9me3 peptide binding; Potency, µM (doses to about 114 µM), for the others: at the top dose activity change, negative = inhibition, actives largely listed as inhibitors; 390,000 compounds, 0.56% hits; AID 540317; further: potency means the concentration at half of the fitted maximal effect; nearly all actives have a fitted effect of over 70% in size
Target sequence (P83916 whole entry, looked up): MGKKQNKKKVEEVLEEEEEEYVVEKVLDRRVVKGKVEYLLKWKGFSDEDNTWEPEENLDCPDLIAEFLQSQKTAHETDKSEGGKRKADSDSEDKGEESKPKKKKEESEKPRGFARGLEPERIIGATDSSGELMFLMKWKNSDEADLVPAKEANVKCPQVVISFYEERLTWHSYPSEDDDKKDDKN
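AlphaScreen: HP1-beta (50 nM) preformed 30 min with biotin-H3(1-18)K9me3 peptide (50 nM) in PBS pH 7.4, 0.01% Tween-20. Compound added for 30 min at RT, then streptavidin donor/nickel chelate acceptor beads (10 ug/mL) for 30 min.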
BAZ2B block = blocks human BAZ2B | Q9UIF8 | AlphaScreen BAZ2B-H3K14Ac peptide displacement | Potency, µM (top dose mostly 114 µM), without a hit: at the top dose activity change, negative = inhibition, most hits filed as inhibitors | 360,000 compounds, 4.4% hits; further: potency means the concentration at half of the fitted maximal effect; on the % scale 0 is the no-effect control and ±100 the full control effect; nearly all actives have a fitted effect of over 60% in size
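In this displacement format the biotinylated H3(5-23) peptide acetylated at Lys14 serves as ligand at 50 nM, with BAZ2B at 50 nM in PBS pH 7.4 containing 0.01% Tween-20. Donor and acceptor beads are 10 ug/mL final.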
L3MBTL1 inh = inhibitors of human L3MBTL1; Q9Y468; AlphaScreen L3MBTL1–H3K9me1 peptide binding; Potency, µM (highest dose often 57.1 µM), inactives show top-dose activity, negative = inhibition, most hits filed as inhibitors; 230,000 compounds, 0.66% hits; further: potency means the concentration at half of the fitted maximal effect; on the % scale 0 is the no-effect control and ±100 the full control effect; nearly all actives have a fitted effect of over 60% in size
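AlphaScreen assay: L3MBTL1 (50 nM final) was preincubated 30 min at room temperature with biotinylated H3(1-15)K9me1 peptide (75 nM final), then 30 min with library compounds; streptavidin donor and nickel chelate acceptor beads (10 ug/mL final) added, 30 min dark.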
PI5P4K alpha inh = PI5P4K alpha (human) kinase inhibition | P48426 | PI5P4Kalpha enzyme, ADP-Glo luminescence, 60 min; active compounds read low | 330,000 compounds, 1.2% hits | max response, % | AID 652105; active means max response of -50% or lower; inconclusive means between -30% and -50%; inactive means -30% or higher; further: value at the top dose of about 77 µM; on the % scale 0 is the no-effect control and ±100 the full control effect
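Quantitative HTS of the MLSMR library against PI5P4Kalpha with substrate. ATP added last at 5 microM final; room temperature, 60 minutes. Remaining ATP depleted, ADP converted and read as luminescence.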
KDM4E inh = JMJD2E (human) inhibition | JMJD2E catalytic domain, FDH-coupled NADH fluorescence (FDH is formaldehyde dehydrogenase) | B2RXH2 | Potency, µM (highest dose often 57.1 µM), for the others: at the highest dose activity change, negative = inhibition, most hits filed as inhibitors | 230,000 compounds, 1.6% hits; active means well fitted inhibition curve with a large enough effect, not every such curve was filed as active; inconclusive means small, poorly fitted or top-dose-only effect, or another doubt; inactive means no such curve, though single readings can be large or run the other way;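 further: potency means the concentration at half of the fitted maximal effect; 0% = wells with enzyme and -100% = buffer wells without enzyme; nearly all actives have a fitted effect of over 50% in size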
Target sequence (B2RXH2 1-337 limits assumed): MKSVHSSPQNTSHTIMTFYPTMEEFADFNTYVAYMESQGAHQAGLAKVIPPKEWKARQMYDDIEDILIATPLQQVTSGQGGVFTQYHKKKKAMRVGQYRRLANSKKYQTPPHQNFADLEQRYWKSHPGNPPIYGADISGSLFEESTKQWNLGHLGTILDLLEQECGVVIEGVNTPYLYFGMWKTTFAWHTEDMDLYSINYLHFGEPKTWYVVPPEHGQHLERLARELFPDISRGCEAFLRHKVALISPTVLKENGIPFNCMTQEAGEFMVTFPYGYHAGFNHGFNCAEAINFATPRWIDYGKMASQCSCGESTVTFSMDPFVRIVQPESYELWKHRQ
* marks the source's active call; other numbers are inactive results; ? = inconclusive; . = no result given; [ ] = another dose, or the depositor's remark. Unless noted, the call rests on the fitted dose curve; in most records, active means well fitted inhibition curve with a large enough effect; inconclusive means small, poorly fitted or top-dose-only effect; inactive means no such curve, though single readings can be large or run the other way.

SMILES	JMJD2A Tudor	HP1b chromo inh	BAZ2B block	L3MBTL1 inh	PI5P4K alpha inh	KDM4E inh
COc1cc(C(=O)N2CCCCC2c2cc(C(=O)NC(C)C)no2)cc(OC)c1C (stereo unspecified)	.	.	.	.	0	.
COc1cc(NC(=O)CSc2ncc(S(=O)(=O)c3ccc(Br)cc3)c(=O)[nH]2)cc(OC)c1	?	3%	?	.	.	.
Cc1ccc(S(=O)(=O)NN2C(=O)c3ccccc3NC2c2ccccc2F)cc1 (stereo unspecified)	-5%	41%	50µM*	.	-8	.
CC(C)CN1CCNC(=O)C1CC(=O)NCCCN1CCCc2ccccc21 (stereo unspecified)	-34%	2%	79µM*	-8%	6	?
CC(=O)Nc1ccc(C2Sc3ccccc3NC3=C2C(=O)c2ccccc23)cc1 (stereo unspecified)	13µM*	?	.	.	.	.
Cc1ccc2c(c1)c(C)c(C)n2CC(O)CN1CCOCC1 (stereo unspecified)	79µM*	10%	1%	8%	1	-9%
Cc1[nH]n(-c2ccccc2)c(=O)c1/C=N/O	79µM*	8%	50µM*	2%	.	-3%
Cc1ccc(NC(=O)c2cc(-c3ccc(C)o3)nc3ccccc23)cc1	79µM*	-15%	-4%	-7%	.	-25%
CN(C(=O)c1ccncc1)c1nnc(-c2ccccn2)s1	-28%	16%	56µM*	.	6	?
C=CCOc1ccc(CNn2cn[nH]c2=S)cc1OCC	8.9µM*	20%	-4%	-1%	.	4%
COc1cccc(CCNC(=O)c2c(O)nc3ccccn3c2=O)c1	-3%	34%	-2%	.	.	.
O=C(CCc1ccc(Oc2cc([N+](=O)[O-])cc([N+](=O)[O-])c2)cc1)N1CCCCC1	56µM*	-58%	25µM*	-29%	-15	8%
CC1(C(=O)NS(=O)(=O)c2cccs2)CCN1C(=O)C1(c2ccc(Cl)cc2)CCC1 (stereo unspecified)	.	.	.	.	-6	.
Cc1c2n(c3ccccc13)CCN(C)C2	22µM*	21%	-1%	2%	-1	.
COc1ccc(CNc2cccc3[nH]c(C(F)(F)F)nc23)cc1	?	18%	?	.	-3	.
Cn1c(CO)c(-c2ccccc2)c2cc([N+](=O)[O-])ccc21	-15%	20%	-5%	-6%	14	1%
CC1(C)N=C(c2ccc(F)cc2)C(=O)N1CC(=O)Nc1ccccc1Cl	2%	42%	-2%	.	.	.
CC(=NNC(=S)N1CCCCC1)c1cccc(C)n1	25µM*	?	.	.	-7	.
CCCc1ccc(C2C3=C(CC(C)(C)CC3=O)NC3=C2C(=O)c2ccccc23)cc1 (stereo unspecified)	?	-37%	25µM*	-29%	.	2%
COc1cc(NCCCCC(C)N)c2nccc(C)c2c1 (stereo unspecified)	.	.	.	.	-12	.
Clc1ccccc1C1Nc2cccc3cccc(c23)N1	?	?	71µM*	?	-22	.
CSC1=NC2(CCN(C(=O)NC3CCCCC3)CC2)N=C1c1ccc(C)cc1	-24%	2%	12%[57.1 µM]	.	.	.
CN(C)c1ccccc1C(=O)N1CCCC(C(=O)c2ccc3ccccc3c2)C1 (stereo unspecified)	?	-4%	?	-28%	14	4%
CC1CCCN(C(C(=O)NC2CCCCC2)c2cc3c(cc2[N+](=O)[O-])OCO3)C1 (stereo unspecified)	?	-23%	?	11µM*	0	3%
Cc1cccc(Oc2nc3c(C)cccn3c(=O)c2/C=C(\C#N)c2nc3ccccc3[nH]2)c1	-15%	20%	2%	.	.	.
SMILES	JMJD2A Tudor	HP1b chromo inh	BAZ2B block	L3MBTL1 inh	PI5P4K alpha inh	KDM4E inh
CC(=O)N1c2ccc(S(=O)(=O)N(C)CC(=O)NC(C)c3ccccc3)cc2CC1C (stereo unspecified)	-27%	32%	-12%	.	-4	.
CCOc1ccccc1C(=O)Nc1cc2c(cc1N1CCCCC1)n(C)c(=O)n2C	-12%	7%	?	.	.	.
COCCNC(=O)CN1C(=O)NC2(CCCc3ccccc32)C1=O (stereo unspecified)	-5%	18%	3%	.	2	.
Cc1nn2c(=O)cc(COC(=O)c3cccc(NC(=O)c4cccs4)c3)nc2s1	-10%	59%	-7%	.	.	.
Oc1ccc(C2Nc3cccc4cccc(c34)N2)c(O)c1	79µM*	18µM*	?	-10%	?	-2%
CC(=O)c1ccc2c(c1)C1C=CCC1C(c1ccc(S(=O)(=O)N3CCOCC3)cc1)N2 (stereo unspecified)	-32%	6%	?	-18%	-65*	-20%
CCc1ccccc1NC(=S)N1CCC(NC(=O)c2ccc(OC)cc2)CC1	-1%	21%	-2%	2%	-1	1%
CCOc1ccc(OCC)c(NC(=O)CN2CCN(c3cccc(C)c3C)CC2)c1	1.6µM*	?	?	6%	.	?
COc1ccccc1NS(=O)(=O)c1cc(NC(=O)COc2ccccc2F)ccc1N1CCOCC1	-19%	18µM*	.	-8%	-22	.
COc1ccccc1C(=O)NC(=O)Nc1ccc(-n2nc(C(F)(F)F)cc2C(F)(F)F)cc1	-7%	39%	-9%	.	.	.
CCC(C)n1ncn(-c2ccc(N3CCN(c4ccc(OCC5COC(Cn6cncn6)(c6ccc(Cl)cc6Cl)O5)cc4)CC3)cc2)c1=O (stereo unspecified)	?	-2%	?	.	10	-5%
O=C(/C=C/c1ccc(O)c(O)c1)OC(Cc1ccc(O)c(O)c1)C(=O)O (stereo unspecified)	13µM*	?	40µM*	.	-10	4µM*
CCCCCC(=O)NC(=S)Nc1ccc2oc(=O)ccc2c1	-14%	8%	6%	8%	-4	4%
Cc1c(C)n(CC(O)CNc2ccccc2)c2ccccc12 (stereo unspecified)	25µM*	?	25µM*	-17%	20	18µM*
CC1Cn2c(C(=O)NCc3cccc(Br)c3)cc3cccc(c32)S1 (stereo unspecified)	34%	76%	12%	.	.	.
C#CCOCCOCCOCCNc1nc(N2CCN(C(=O)[C@H]([C@@H](C)CC)n3cc([C@@H](N)Cc4ccc(O)cc4)nn3)CC2)nc(N2CCN(C(=O)[C@H]([C@@H](C)CC)n3cc([C@@H](N)CC(C)C)nn3)CC2)n1	45µM*	22%	?	-10%	18	0%
Fc1ccccc1-c1n[nH]c(=S)n1C1CC1	.	.	-25%	.	.	.

Screens (PubChem)
